Here are results for 24 sequences from article PMC5700166.

Common to all, as to test: protein-binding microarray (PBM); PBM: ~300 nM protein, 6 mM HEPES pH 7.8, 80 mM KCl, 0.5 mM EDTA, 0.5 mM EGTA, 6% glycerol, 35 ng/ul poly-dIdC, 1% milk, 1 h, room temperature; Ap Aiptasia and Nv Nematostella (sea anemones) / Co Capsaspora / Aq Amphimedon (sponge) / Dm Drosophila / Hu human; RHD is the Rel homology domain; high values mean tight binding
Holding throughout (conditions): dsDNA, one strand shown

Assay [1] deals with T1, GST-Ap-NF-kB RHD (Exaiptasia pallida (Aiptasia), UniProt A0A913YAJ5 2-422).
T1 sequence: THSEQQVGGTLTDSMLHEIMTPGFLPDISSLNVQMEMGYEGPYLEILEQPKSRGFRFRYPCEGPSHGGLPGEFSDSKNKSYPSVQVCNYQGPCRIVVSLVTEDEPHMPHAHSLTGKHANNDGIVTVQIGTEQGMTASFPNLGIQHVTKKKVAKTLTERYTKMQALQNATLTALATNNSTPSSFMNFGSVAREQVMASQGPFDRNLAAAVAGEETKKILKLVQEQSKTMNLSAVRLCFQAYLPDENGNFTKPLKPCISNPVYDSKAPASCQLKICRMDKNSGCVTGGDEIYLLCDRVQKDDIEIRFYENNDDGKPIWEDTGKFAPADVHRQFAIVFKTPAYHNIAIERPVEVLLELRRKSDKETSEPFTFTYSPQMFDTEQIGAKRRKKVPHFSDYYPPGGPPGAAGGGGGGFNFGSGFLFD

The target in assay [2] is T2, GST-Nv-NF-kB (Cys allele) (Nematostella vectensis, UniProt E5G601 2-411).
T2 sequence: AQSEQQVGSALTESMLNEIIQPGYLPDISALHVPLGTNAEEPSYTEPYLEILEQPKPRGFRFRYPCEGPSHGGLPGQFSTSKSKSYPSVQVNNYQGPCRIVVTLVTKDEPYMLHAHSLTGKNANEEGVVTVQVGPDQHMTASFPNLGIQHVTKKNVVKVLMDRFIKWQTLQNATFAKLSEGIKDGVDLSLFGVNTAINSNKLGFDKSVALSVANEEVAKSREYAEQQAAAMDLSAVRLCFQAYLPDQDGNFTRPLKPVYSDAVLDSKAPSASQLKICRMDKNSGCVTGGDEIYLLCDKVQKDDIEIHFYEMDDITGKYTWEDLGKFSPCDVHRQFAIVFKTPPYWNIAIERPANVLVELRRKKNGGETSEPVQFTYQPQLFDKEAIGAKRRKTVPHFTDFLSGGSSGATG

In assay [3] the target is T3, GST-Nv-NF-kB (Ser allele) (Nematostella vectensis, UniProt A7UNT2 2-411).
T3 sequence: T2 sequence with Q21R, C66S, S207N, E215Q, V217A, E225K, A268E, D399E

In assay [4] the target is T4, GST-Co-NF-kB (Capsaspora owczarzaki, UniProt F1ARL5 200-546).
T4 sequence: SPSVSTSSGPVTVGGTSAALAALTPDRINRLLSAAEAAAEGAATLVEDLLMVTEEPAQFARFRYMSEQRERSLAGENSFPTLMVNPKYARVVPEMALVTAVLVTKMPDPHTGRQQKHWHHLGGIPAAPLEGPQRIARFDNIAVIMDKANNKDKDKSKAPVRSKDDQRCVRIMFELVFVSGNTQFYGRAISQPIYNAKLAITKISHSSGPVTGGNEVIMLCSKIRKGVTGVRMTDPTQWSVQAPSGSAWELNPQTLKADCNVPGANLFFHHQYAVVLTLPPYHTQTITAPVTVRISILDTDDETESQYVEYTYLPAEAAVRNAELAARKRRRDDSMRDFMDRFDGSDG

Assay [5] has as its target T5, GST-Dm-Relish (Drosophila melanogaster, UniProt Q94527 99-473).
T5 sequence: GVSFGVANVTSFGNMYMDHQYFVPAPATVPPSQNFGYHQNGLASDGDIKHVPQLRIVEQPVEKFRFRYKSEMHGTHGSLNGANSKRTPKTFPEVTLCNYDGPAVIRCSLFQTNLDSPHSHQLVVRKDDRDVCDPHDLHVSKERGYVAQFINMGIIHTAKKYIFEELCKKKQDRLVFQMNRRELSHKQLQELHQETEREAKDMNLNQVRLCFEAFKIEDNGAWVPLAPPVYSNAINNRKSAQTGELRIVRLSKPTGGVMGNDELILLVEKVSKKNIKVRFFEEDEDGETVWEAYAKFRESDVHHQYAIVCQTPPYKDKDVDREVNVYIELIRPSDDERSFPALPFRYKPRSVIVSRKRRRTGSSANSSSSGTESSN

Assay [6] addresses T6, GST-Aq-NF-kB (Amphimedon queenslandica, UniProt A9Y5G7 2-389).
T6 sequence: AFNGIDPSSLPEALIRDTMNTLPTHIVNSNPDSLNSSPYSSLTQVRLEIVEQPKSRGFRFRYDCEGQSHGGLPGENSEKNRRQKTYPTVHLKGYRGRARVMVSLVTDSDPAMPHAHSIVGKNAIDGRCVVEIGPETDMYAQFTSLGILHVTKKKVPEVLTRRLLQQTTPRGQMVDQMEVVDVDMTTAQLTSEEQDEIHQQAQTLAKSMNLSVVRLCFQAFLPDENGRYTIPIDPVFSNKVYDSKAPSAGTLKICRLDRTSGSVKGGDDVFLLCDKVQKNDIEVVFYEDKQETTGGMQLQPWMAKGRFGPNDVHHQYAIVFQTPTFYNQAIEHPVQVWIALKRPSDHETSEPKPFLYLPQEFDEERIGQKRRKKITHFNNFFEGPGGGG

Residue numbers refer to the chain shown, from its start.

“CCGATTAACATCACGCCCCCCCCTGATGTTAATCGGGTCTTGATTCGCTTGACGCTGCTG”: the binding signal stood at 5.3 z-score in assay [1]; 4.2 z-score in assay [2]; 4.8 z-score in assay [3]; 3.87 z-score in assay [4]; 4.72 z-score in assay [5]; 4.89 z-score in assay [6].
For “CCGATTAACATCAGGGGAGATTATGATGTTAATCGGGTCTTGATTCGCTTGACGCTGCTG”, the binding signal in assay [1] was 6.83 z-score; in assay [2] it was 5.48 z-score; in assay [3], 6.7 z-score; in assay [4], 5.91 z-score; in assay [5], 2.68 z-score; in assay [6], 4.52 z-score.
Take “CCGATTAACATCAAAGGGAATTCTGATGTTAATCGGGTCTTGATTCGCTTGACGCTGCTG”: the binding signal in assay [1] stood at 4.72 z-score; in assay [2], 7.1 z-score; in assay [3], 6.91 z-score; in assay [4], 2.97 z-score; in assay [5], 4.04 z-score; in assay [6], 5.65 z-score.
Take “CCGATTAACATCAGGGGAACTAATGATGTTAATCGGGTCTTGATTCGCTTGACGCTGCTG”: the binding signal in assay [1] was 4.99 z-score; in assay [2], 5.41 z-score; in assay [3], 6.66 z-score; in assay [4], 6.12 z-score; in assay [5], 4.37 z-score; in assay [6] it was 4.07 z-score.
For the sequence “CCGATTAACATCAACGTTTTCCCTGATGTTAATCGGGTCTTGATTCGCTTGACGCTGCTG”, the binding signal in assay [1] stood at 3.04 z-score; in assay [2], 4.61 z-score; in assay [3], 6.7 z-score; in assay [4], 4.29 z-score; in assay [5], 1.51 z-score; in assay [6], 3.21 z-score.
For “CCGATTAACATCAAATCCCCCCTTGATGTTAATCGGGTCTTGATTCGCTTGACGCTGCTG”, the binding signal in assay [1] is 8.14 z-score; in assay [2], 6.82 z-score; in assay [3] it was 7.98 z-score; in assay [4], 6.62 z-score; in assay [5], 7.95 z-score; in assay [6] it was 6.8 z-score.
Regarding “CCGATTAACATCAGGGGGGGGCATGATGTTAATCGGGTCTTGATTCGCTTGACGCTGCTG”, the binding signal in assay [1] came out at 4.94 z-score; in assay [2] it was 4.84 z-score; in assay [3], 4.15 z-score; in assay [4], 4.65 z-score; in assay [5], 3.78 z-score; in assay [6], 3.82 z-score.
“CCGATTAACATCAGGGAAAATCATGATGTTAATCGGGTCTTGATTCGCTTGACGCTGCTG”: the binding signal in assay [1] worked out at 3.91 z-score; in assay [2] it was 5.72 z-score; in assay [3], 7.02 z-score; in assay [4], 4.62 z-score; in assay [5], 1.46 z-score; in assay [6] it was 5.1 z-score.
As to “CCGATTAACATCAGGGGTAACACTGATGTTAATCGGGTCTTGATTCGCTTGACGCTGCTG”, the binding signal in assay [1] is 1.82 z-score; in assay [2], 1.03 z-score; in assay [3], 1.27 z-score; in assay [4], 4.28 z-score; in assay [6], 2.5 z-score.
Take “CCGATTAACATCAACGGGAACTCTGATGTTAATCGGGTCTTGATTCGCTTGACGCTGCTG”: the binding signal in assay [1] was determined as 2.34 z-score; in assay [2], 1.64 z-score; in assay [3], 1.08 z-score; in assay [4] it was 1.78 z-score; in assay [5] it was 1.77 z-score; in assay [6], 2.25 z-score.
Take “CCGATTAACATCAATTTTTTCCCTGATGTTAATCGGGTCTTGATTCGCTTGACGCTGCTG”: the binding signal in assay [1] was 3.79 z-score; in assay [2], 5.88 z-score; in assay [3], 7.47 z-score; in assay [4], 6.48 z-score; in assay [5] it was 2.71 z-score; in assay [6], 4.16 z-score.
As for “CCGATTAACATCAACCAATTCCCTGATGTTAATCGGGTCTTGATTCGCTTGACGCTGCTG”, the binding signal in assay [1] amounted to 2.49 z-score; in assay [2], 3.94 z-score; in assay [3], 3.98 z-score; in assay [4] it was 1.83 z-score; in assay [6], 3.16 z-score.
In the case of “CCGATTAACATCAGGGAAAAACCTGATGTTAATCGGGTCTTGATTCGCTTGACGCTGCTG”, the binding signal in assay [1] amounted to 5.74 z-score; in assay [2], 7.26 z-score; in assay [3], 7.89 z-score; in assay [4], 3.82 z-score; in assay [5], 8.13 z-score; in assay [6] it was 9.06 z-score.
Take “CCGATTAACATCAGGGGGGGGTATGATGTTAATCGGGTCTTGATTCGCTTGACGCTGCTG”: the binding signal in assay [1] was determined as 5.02 z-score; in assay [2] it was 2.75 z-score; in assay [3], 3.75 z-score; in assay [4] it was 5.96 z-score; in assay [6], 4.39 z-score.
On to “CCGATTAACATCAGCATGGGAAATGATGTTAATCGGGTCTTGATTCGCTTGACGCTGCTG”, for which the binding signal in assay [1] was found to be 1.97 z-score; in assay [2], 2.72 z-score; in assay [3], 2.33 z-score; in assay [4], 1.93 z-score; in assay [6] it was 1.67 z-score.
With “CCGATTAACATCAAGAGTTCCCCTGATGTTAATCGGGTCTTGATTCGCTTGACGCTGCTG”, the binding signal came out at 7.18 z-score in assay [1]; 7.2 z-score in assay [2]; 7.72 z-score in assay [3]; 6.55 z-score in assay [4]; 7.58 z-score in assay [5]; 5.77 z-score in assay [6].
“CCGATTAACATCAGGGAGACCCCTGATGTTAATCGGGTCTTGATTCGCTTGACGCTGCTG”: the binding signal in assay [1] is 6.28 z-score; in assay [2], 3.82 z-score; in assay [3], 1.04 z-score; in assay [4], 2.28 z-score; in assay [5], 6.09 z-score; in assay [6], 6.87 z-score.
Regarding “CCGATTAACATCACGGGATTTTCTGATGTTAATCGGGTCTTGATTCGCTTGACGCTGCTG”, the binding signal amounted to 5.11 z-score in assay [1]; 4.77 z-score in assay [2]; 4.15 z-score in assay [3]; 1.98 z-score in assay [4]; 6.84 z-score in assay [5]; 5.2 z-score in assay [6].
Take “CCGATTAACATCAGGCGTTTCCCTGATGTTAATCGGGTCTTGATTCGCTTGACGCTGCTG”: the binding signal in assay [1] worked out at 2.18 z-score; in assay [2], 3.27 z-score; in assay [3], 2.59 z-score; in assay [4], 1.83 z-score; in assay [5], 1.54 z-score; in assay [6] it was 4.39 z-score.
For “CCGATTAACATCACCGTTTTCCCTGATGTTAATCGGGTCTTGATTCGCTTGACGCTGCTG”, the binding signal in assay [1] was 3.62 z-score; in assay [2], 4.51 z-score; in assay [3] it was 6.61 z-score; in assay [4], 4.03 z-score; in assay [5], 2.19 z-score; in assay [6], 3.24 z-score.
With “CCGATTAACATCAGACGTGGGAATGATGTTAATCGGGTCTTGATTCGCTTGACGCTGCTG”, the binding signal in assay [1] turned out to be 1.19 z-score; in assay [2], 1.45 z-score; in assay [3], 1.48 z-score; in assay [4], 2.5 z-score; in assay [6] it was 2.21 z-score.
Take “CCGATTAACATCACATCTTCCCCTGATGTTAATCGGGTCTTGATTCGCTTGACGCTGCTG”: the binding signal in assay [1] came to 4.99 z-score; in assay [2], 6.11 z-score; in assay [3] it was 7.12 z-score; in assay [4], 6.39 z-score; in assay [5], 2.45 z-score; in assay [6], 4.78 z-score.
Consider “CCGATTAACATCACGTTTTTCCCTGATGTTAATCGGGTCTTGATTCGCTTGACGCTGCTG”, for which the binding signal worked out at 3.81 z-score in assay [1]; 4.59 z-score in assay [2]; 6.7 z-score in assay [3]; 5.98 z-score in assay [4]; 4.58 z-score in assay [5]; 4.26 z-score in assay [6].
For the sequence “CCGATTAACATCAAGGGAAAAAATGATGTTAATCGGGTCTTGATTCGCTTGACGCTGCTG”, the binding signal worked out at 3.77 z-score in assay [1]; 5.84 z-score in assay [2]; 7.2 z-score in assay [3]; 5.23 z-score in assay [4]; 1.86 z-score in assay [5]; 4.83 z-score in assay [6].
